log2 fold change data for 39 targets are collected here from the supplement of paper PMC10849652.

The full data set covers some 7,900 targets. This sample favours those with a hit. About 0.6% of all pairs of compound and target were hits. Values without a mark were called inactive.

Sequence of UniProt Q8N6R0 (Q8N6R0 whole entry, looked up): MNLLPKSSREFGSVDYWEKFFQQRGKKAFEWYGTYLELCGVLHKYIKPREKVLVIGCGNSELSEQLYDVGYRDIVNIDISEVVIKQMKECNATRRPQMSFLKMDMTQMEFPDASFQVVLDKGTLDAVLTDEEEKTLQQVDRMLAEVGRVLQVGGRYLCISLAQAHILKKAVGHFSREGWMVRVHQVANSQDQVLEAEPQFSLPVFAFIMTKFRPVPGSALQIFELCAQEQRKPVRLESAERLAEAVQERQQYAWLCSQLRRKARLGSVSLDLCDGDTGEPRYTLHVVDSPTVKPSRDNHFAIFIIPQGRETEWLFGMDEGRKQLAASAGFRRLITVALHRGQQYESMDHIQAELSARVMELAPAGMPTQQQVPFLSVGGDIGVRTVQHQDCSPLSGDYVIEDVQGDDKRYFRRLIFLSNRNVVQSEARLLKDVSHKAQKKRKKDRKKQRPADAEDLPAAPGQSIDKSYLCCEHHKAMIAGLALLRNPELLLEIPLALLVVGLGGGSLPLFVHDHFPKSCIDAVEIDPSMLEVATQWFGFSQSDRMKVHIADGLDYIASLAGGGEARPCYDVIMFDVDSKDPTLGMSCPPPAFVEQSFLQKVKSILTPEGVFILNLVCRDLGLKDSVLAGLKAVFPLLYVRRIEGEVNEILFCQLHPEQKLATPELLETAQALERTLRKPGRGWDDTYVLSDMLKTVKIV
Sequence of UniProt P35222 (P35222 whole entry, looked up): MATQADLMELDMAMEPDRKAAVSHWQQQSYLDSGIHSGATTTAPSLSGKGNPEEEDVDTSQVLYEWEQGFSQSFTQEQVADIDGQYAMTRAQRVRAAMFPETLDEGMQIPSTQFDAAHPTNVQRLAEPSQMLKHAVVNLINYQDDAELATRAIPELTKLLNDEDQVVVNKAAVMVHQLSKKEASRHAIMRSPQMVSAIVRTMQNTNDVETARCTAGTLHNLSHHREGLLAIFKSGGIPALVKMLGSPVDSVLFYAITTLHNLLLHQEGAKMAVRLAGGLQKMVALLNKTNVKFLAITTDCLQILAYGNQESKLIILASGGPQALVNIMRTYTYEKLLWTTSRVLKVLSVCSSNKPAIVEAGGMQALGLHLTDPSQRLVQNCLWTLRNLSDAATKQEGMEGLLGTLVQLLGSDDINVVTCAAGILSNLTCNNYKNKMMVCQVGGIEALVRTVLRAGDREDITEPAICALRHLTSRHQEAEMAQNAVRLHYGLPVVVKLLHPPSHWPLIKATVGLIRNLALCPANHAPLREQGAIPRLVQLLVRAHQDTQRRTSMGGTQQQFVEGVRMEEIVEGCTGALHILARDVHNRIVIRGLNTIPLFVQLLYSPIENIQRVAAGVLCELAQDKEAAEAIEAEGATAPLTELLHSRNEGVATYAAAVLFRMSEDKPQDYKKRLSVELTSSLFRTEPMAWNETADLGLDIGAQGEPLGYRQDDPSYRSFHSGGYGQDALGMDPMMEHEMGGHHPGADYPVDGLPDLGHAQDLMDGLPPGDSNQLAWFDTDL
Sequence of UniProt Q96DF8 (Q96DF8 whole entry, looked up): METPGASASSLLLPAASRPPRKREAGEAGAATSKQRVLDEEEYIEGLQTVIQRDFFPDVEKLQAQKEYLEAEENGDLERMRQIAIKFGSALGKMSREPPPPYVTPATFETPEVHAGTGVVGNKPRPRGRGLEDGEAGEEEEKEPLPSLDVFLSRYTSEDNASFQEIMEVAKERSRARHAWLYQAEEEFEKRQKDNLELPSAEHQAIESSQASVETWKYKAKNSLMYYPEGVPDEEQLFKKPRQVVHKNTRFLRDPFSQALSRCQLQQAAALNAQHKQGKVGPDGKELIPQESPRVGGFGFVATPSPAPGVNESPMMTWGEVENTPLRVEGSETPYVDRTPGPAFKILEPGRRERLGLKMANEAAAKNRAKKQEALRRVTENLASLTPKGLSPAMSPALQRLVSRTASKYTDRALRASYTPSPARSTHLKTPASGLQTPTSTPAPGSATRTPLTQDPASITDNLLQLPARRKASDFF
Sequence of UniProt Q6UX07 (Q6UX07 whole entry, looked up): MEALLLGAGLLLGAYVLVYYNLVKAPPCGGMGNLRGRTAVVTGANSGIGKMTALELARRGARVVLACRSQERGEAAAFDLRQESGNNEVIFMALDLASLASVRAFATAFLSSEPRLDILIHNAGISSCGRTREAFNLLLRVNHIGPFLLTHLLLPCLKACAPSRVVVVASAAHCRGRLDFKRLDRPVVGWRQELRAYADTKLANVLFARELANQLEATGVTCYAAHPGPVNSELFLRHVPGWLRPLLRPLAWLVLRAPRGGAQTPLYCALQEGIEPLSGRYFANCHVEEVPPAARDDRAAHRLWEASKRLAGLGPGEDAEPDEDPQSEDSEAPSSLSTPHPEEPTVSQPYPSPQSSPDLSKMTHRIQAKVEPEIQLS
Sequence of UniProt Q15392 (Q15392 whole entry, looked up): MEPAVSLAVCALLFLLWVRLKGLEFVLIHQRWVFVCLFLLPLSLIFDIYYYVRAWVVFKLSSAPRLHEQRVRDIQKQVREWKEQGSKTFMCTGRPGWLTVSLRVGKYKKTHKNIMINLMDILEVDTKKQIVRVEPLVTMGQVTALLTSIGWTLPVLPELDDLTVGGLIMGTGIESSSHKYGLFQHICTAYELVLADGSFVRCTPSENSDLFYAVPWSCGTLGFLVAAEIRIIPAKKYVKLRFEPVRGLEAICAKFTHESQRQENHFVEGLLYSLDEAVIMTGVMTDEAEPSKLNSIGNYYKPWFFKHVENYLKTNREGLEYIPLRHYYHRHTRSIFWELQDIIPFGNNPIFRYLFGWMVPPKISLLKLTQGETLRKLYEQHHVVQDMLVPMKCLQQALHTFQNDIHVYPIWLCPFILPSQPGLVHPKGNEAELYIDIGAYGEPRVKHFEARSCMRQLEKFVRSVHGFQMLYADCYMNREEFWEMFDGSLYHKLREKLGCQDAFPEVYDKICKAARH
Sequence of UniProt Q96LJ7 (Q96LJ7 whole entry, looked up): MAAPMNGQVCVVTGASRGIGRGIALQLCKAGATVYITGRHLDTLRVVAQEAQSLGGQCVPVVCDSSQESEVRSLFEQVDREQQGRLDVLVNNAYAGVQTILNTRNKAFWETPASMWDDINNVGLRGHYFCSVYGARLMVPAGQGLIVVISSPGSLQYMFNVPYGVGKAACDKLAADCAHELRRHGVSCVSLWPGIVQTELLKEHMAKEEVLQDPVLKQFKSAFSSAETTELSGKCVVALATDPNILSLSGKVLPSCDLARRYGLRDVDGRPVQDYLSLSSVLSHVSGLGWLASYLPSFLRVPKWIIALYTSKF
Sequence of UniProt P50570 (P50570 whole entry, looked up): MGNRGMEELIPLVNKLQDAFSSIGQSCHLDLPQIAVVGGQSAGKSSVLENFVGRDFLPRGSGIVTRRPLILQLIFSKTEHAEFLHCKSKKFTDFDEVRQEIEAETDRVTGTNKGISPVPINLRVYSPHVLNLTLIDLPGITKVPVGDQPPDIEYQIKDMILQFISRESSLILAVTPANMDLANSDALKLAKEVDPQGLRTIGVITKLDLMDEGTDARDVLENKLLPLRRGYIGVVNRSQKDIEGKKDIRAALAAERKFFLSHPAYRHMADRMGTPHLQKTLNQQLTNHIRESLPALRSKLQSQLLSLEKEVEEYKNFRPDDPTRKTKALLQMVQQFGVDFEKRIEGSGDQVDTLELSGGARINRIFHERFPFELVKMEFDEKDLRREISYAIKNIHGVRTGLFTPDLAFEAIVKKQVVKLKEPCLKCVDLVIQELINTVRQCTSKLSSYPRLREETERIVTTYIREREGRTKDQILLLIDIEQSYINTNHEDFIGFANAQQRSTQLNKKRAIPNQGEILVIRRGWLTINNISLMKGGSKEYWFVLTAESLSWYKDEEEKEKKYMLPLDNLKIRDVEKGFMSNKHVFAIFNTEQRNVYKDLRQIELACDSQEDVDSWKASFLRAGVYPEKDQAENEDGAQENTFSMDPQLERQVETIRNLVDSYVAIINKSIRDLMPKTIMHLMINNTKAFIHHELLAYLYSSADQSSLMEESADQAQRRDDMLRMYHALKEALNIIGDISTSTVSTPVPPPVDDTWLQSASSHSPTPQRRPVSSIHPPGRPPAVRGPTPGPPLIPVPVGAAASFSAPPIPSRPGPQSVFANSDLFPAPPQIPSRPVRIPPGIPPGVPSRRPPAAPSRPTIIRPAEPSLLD
Sequence of UniProt P98082 (P98082 whole entry, looked up): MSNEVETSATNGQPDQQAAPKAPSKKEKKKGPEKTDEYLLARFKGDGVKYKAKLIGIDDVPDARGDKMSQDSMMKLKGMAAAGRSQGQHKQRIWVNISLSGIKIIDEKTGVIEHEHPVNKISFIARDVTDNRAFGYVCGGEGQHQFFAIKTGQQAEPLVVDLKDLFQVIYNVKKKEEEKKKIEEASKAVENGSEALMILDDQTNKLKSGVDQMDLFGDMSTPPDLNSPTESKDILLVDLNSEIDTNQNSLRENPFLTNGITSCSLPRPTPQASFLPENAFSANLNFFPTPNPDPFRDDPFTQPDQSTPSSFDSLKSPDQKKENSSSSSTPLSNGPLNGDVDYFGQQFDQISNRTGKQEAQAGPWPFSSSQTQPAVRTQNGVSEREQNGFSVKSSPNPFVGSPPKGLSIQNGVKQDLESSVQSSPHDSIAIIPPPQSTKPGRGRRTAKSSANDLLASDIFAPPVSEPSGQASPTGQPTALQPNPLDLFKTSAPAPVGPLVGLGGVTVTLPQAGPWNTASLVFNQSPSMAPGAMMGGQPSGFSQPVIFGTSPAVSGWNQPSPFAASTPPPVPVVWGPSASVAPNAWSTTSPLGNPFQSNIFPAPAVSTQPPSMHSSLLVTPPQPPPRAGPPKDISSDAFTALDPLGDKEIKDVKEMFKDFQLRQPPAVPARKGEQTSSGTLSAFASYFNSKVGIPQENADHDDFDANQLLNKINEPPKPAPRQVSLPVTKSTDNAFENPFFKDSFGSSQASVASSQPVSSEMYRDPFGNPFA
Sequence of UniProt P06730 (P06730 whole entry, looked up): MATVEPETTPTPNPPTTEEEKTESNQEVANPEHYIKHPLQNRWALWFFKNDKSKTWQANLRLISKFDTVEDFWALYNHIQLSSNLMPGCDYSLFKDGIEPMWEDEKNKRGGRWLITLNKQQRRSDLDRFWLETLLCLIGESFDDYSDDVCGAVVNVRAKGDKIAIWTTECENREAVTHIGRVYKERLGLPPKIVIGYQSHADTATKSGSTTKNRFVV

Compound in the first assay: CNC(=O)C1=CC=CC=C1NC2=NC(=NC=C2Cl)NC3=C(C=C(C=C3)N4CCOCC4)OC
As to the kind of experiment: log2 fold change, soluble protein after heating vs DMSO (PISA); higher = thermal stabilisation; K562 cells, 10 uM, 30 min; active = over 0.2 and 3.5 SD of the protein, either way, in both replicates (recomputed). The method, boiled down: (§1)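 For each measurement, 10 μM compound was applied for 30 min to K562 cells at 2×10^6 cells/mL. Aliquots were heated for 3 min across 48°C-58°C, pooled, and extracted in PBS with 0.5% NP-40 at 4°C; the supernatant after 21,000xg for 90 min was soluble protein. This was quantified by TMTpro 16plex LC-MS/MS with channel sums equalised, and thermal stability was reported relative to control samples from duplicates, on a log2 fold-change scale.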
As for DDB1 (UniProt Q16531), the log2 fold change is 0.001.
Same read-out and setting: the same measure for DNM2 (UniProt P50570): -0.027; for ESS2 (UniProt Q96DF8): -0.038; for DCUN1D1 (UniProt Q96GG9): 0.007.
The same measure, in the same setting: as for EXOC4 (UniProt Q96A65), the figure is -0.04; as for EDC4 (UniProt Q6P2E9), -0.163; as for DAB2 (UniProt P98082), 0.031.
Still for that read-out and setting: the same measure for DHRS7B (UniProt Q6IAN0): 0.051; for F5 (UniProt P12259): 0.133; for DDX46 (UniProt Q7L014): 0.054.
With EXTL2 (UniProt Q9UBQ6), the log2 fold change was -0.072.
Consider DYNC1LI2 (UniProt O43237), for which the log2 fold change is 0.028.
The same measure, in the same setting: as for EFL1 (UniProt Q7Z2Z2), the figure is -0.014; as for CUX1 isoform 3 (UniProt P39880), 0.012; as for FAM114A2 (UniProt Q9NRY5), -0.001.
Same read-out and setting: the same measure for CTSH (UniProt P09668): -0.002; for DHX36 (UniProt Q9H2U1): -0.041; for DNAH11 (UniProt Q96DT5): -0.043.
Same read-out and setting: as for DPH5 isoform 5 (UniProt Q9H2P9), the figure is 0.07.
On to DHCR24 (UniProt Q15392), for which the log2 fold change was -0.094.
Same read-out and setting: the same measure for DHRS13 (UniProt Q6UX07): 0.024; for CUX1 isoform 2 (UniProt Q13948): 0.03.
On the same count and under the same terms, as for DBNL isoform 3 (UniProt Q9UJU6), the figure is 0.01.
The same measure, in the same setting: the same measure for CYFIP1 (UniProt Q7L576): -0.001; for ERCC6 (UniProt Q03468): 0.126.
For the target DHX40 (UniProt Q8IX18), the log2 fold change is -0.043.
On the same count and under the same terms, the same measure for EEF1AKNMT (UniProt Q8N6R0): 0.063.
On the same count and under the same terms, the same measure for DHPS (UniProt P49366): -0.026; for DHRS1 (UniProt Q96LJ7): 0.375; for CTSV (UniProt O60911): 0.048.
Same read-out and setting: as for DHCR7 (UniProt Q9UBM7), the figure is -0.181; as for EIF4G1 isoform 8 (UniProt Q04637), -0.067.
FAM3A (UniProt P98173): the log2 fold change is 0.065.
The same measure, in the same setting: as for CTNNB1 (UniProt P35222), the figure is -0.065; as for EIF3J (UniProt O75822), 0.019.
Take EVC2 (UniProt Q86UK5): the log2 fold change is -0.035.
For the target EIF4E isoform 2 (UniProt P06730), the log2 fold change is 0.
Still for that read-out and setting: as for EGLN1 (UniProt Q9GZT9), the figure is 0.065; as for EHD2 (UniProt Q9NZN4), -0.031.

Compound in the next assay: CNC(=O)c1ccc(Nc2ncc(C(F)(F)F)c(NCc3nccnc3N(C)S(C)(=O)=O)n2)cc1 [defactinib]
Described as above. A digest of the protocol: as §1
As for DDB1 (UniProt Q16531), the log2 fold change is 0.002.
The same measure, in the same setting: the same measure for DNM2 (UniProt P50570): -0.02; for ESS2 (UniProt Q96DF8): 0; for DCUN1D1 (UniProt Q96GG9): -0.033.
The same measure, in the same setting: as for EXOC4 (UniProt Q96A65), the figure is -0.049.
As to EDC4 (UniProt Q6P2E9), the log2 fold change is -0.148.
Still for that read-out and setting: the same measure for DAB2 (UniProt P98082): -0.026.
Same read-out and setting: the same measure for DHRS7B (UniProt Q6IAN0): -0.067; for F5 (UniProt P12259): 0.081; for DDX46 (UniProt Q7L014): -0.296.
On the same count and under the same terms, the same measure for EXTL2 (UniProt Q9UBQ6): -0.145; for DYNC1LI2 (UniProt O43237): -0.039; for EFL1 (UniProt Q7Z2Z2): -0.022.
On to CUX1 isoform 3 (UniProt P39880), for which the log2 fold change was -0.065.
As for FAM114A2 (UniProt Q9NRY5), the log2 fold change is -0.04.
Same read-out and setting: the same measure for CTSH (UniProt P09668): 0.018; for DHX36 (UniProt Q9H2U1): 0.171; for DNAH11 (UniProt Q96DT5): -0.11.
Same read-out and setting: the same measure for DPH5 isoform 5 (UniProt Q9H2P9): 0; for DHCR24 (UniProt Q15392): -0.017.
DHRS13 (UniProt Q6UX07): the log2 fold change was -0.032.
Same read-out and setting: the same measure for CUX1 isoform 2 (UniProt Q13948): -0.049; for DBNL isoform 3 (UniProt Q9UJU6): -0.106; for CYFIP1 (UniProt Q7L576): -0.049.
Same read-out and setting: the same measure for ERCC6 (UniProt Q03468): 0.016; for DHX40 (UniProt Q8IX18): -0.163.
Same read-out and setting: as for EEF1AKNMT (UniProt Q8N6R0), the figure is -0.068.
DHPS (UniProt P49366): the log2 fold change is -0.027.
The same measure, in the same setting: the same measure for DHRS1 (UniProt Q96LJ7): -0.007.
The same measure, in the same setting: as for CTSV (UniProt O60911), the figure is 0.011.
Same read-out and setting: as for DHCR7 (UniProt Q9UBM7), the figure is -0.01; as for EIF4G1 isoform 8 (UniProt Q04637), 0.008.
FAM3A (UniProt P98173): the log2 fold change was -0.035.
The same measure, in the same setting: as for CTNNB1 (UniProt P35222), the figure is 0.074; as for EIF3J (UniProt O75822), 0.019.
On to EVC2 (UniProt Q86UK5), for which the log2 fold change is -0.065.
Turning to EIF4E isoform 2 (UniProt P06730), the log2 fold change was -0.012.
On the same count and under the same terms, as for EGLN1 (UniProt Q9GZT9), the figure is -0.027; as for EHD2 (UniProt Q9NZN4), -0.12.
